Screening data as filed in PubChem.
Most compounds without a hit are left out; they make up all but 2.7% or so of the library.
ANO1 block = TMEM16A chloride channel inhibitors, primary screen, cell-based, HTS; Anoctamin-1 (Mus musculus), Q8BHY3; HEK293 TMEM16A/YFP iodide influx fluorescence, ionomycin; normalized B-score (activity score, 25-100; higher = stronger inhibition) at 10 µM; actives 1.2% (n = 310,000); AID 588511, 2011;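 active means ratio plate-corrected score three or more library SD toward inhibition, starting fluorescence score within five deviations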;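 further: score derived from kinetic fluorescence span divided by baseline fluorescence per well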
Target sequence (Q8BHY3 whole entry, looked up): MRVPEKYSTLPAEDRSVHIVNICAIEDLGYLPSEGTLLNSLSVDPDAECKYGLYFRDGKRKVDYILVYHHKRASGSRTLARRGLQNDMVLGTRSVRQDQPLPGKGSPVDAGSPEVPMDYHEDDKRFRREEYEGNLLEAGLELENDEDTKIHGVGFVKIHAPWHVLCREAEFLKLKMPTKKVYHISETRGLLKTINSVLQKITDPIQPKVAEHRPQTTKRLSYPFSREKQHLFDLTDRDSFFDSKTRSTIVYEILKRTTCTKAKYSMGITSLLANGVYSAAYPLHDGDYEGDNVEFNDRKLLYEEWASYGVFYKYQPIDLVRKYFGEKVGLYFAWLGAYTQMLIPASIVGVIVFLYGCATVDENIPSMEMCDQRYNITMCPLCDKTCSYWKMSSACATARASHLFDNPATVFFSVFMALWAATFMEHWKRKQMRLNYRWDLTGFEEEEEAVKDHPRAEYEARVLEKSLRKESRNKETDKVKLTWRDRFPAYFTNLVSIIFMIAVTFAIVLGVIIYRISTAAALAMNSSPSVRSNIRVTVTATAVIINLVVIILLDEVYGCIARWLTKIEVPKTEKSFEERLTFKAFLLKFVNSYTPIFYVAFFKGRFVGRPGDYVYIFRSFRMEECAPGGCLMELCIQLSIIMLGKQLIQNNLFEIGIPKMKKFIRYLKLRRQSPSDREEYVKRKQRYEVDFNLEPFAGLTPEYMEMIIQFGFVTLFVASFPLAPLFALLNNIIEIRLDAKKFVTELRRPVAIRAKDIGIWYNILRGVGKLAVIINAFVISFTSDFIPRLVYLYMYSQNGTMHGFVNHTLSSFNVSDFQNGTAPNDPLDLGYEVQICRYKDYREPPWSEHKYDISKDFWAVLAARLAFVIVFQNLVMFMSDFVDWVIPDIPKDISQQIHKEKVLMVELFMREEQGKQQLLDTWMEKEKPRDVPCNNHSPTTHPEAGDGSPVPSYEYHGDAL
IDE cell activ = human IDE activators in live cells, primary screen, fluorescence polarization, HEK cells, FAbeta-B substrate | AID 493087, 2011 | Insulin-degrading enzyme (Homo sapiens), P14735 | actives 0.073% (n = 340,000) | activation, % at 5.96 µM | FAbeta-B cleavage; 0% vehicle, 100% cell-free pure enzyme wells;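 active means activation above the mean of all tested compounds plus 3 SD, set per screening campaign, cut at about 17% in these data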
ANO1 activ = TMEM16A chloride channel activators or potentiators, primary screen, cell-based, HTS. Anoctamin-1 (Mus musculus), Q8BHY3. HEK293 TMEM16A/YFP-H148Q/I152L, iodide quench fluorescence; active compounds read low. B-score at 10 µM. actives 0.3% (n = 340,000). AID 623877, 2012;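 active means fluorescence-ratio B-score plate-corrected deviation score at least 3 library SD below zero, with starting fluorescence score within 5 deviations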;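 further: channel opened by trigger with iodide after compound preincubation; score built on the fluorescence ratio of max minus min over baseline; more negative score means more quench and so TMEM16A activation or potentiation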
IDE cell inh = human IDE inhibitors in live cells, primary screen, fluorescence polarization, HEK cells, FAbetaB substrate. Insulin-degrading enzyme (Homo sapiens), P14735. FAbetaB cleavage. inhibition, % at 5.59 µM. actives 0.41% (n = 320,000);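 active means percent inhibition above the average of all tested compounds plus 3 SD, set per screening campaign, cut at about 16% in these data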;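 further: IDE supplied by intact live HEK cells; FP after avidin binding of uncleaved biotin substrate so inhibition keeps polarization high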
CHT inh = inhibitors of human choline transporter CHT. CHT-expressing cells, membrane potential dye, choline response; active compounds read low. B-score at 10 µM. actives 0.86% (n = 310,000). AID 488975, 2010;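 active means B-score over 3 SD under the library average, and starting fluorescence ratio not unusually high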;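 further: choline stimulus applied at its EC90 after an EC20 pre-addition; B-score computed on integrated fluorescence ratio after choline addition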
CHT PAM = CHT positive allosteric modulators, primary screen, cell-based, membrane potential dye, choline EC20 | AID 488977, 2010 | actives 0.49% (n = 310,000) | High affinity choline transporter 1 (Homo sapiens), Q9GZV3 | B-score at 10 µM | CHT-expressing cells; active compounds read high; LV-AA mutant CHT in HEK293 cells;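 active means initial fluorescence not abnormally high and integrated response B-score, plate-corrected, over 3 SD above library mean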
IDE inh confirm = human IDE inhibitors in live cells, confirmation, fluorescence polarization, HEK cells, FAbetaB substrate | shares compounds with IDE cell inh | FAbetaB cleavage | inhibition, % at 5.59 µM | actives 51% (n = 1,200) | AID 435028, 2010;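 active means mean inhibition across triplicate wells above the cutoff set by the earlier primary insulin-degrading enzyme screen, cut at about 16% in these data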
HEK293 tox = cytotoxicity in HEK cells, cytotoxicity control for IDE inhibitor project, cell-based, luminescence; shares compounds with IDE cell inh; HEK293 cytotoxicity, ATP luminescence; inhibition, % at 5.59 µM; actives 28% (n = 1,200); AID 449730, 2010; in the data active means inhibition above about 22%
Of the large screens only hits and unclear results are named; the others gave an inactive call (follow-up assays come after a bar, where shown).

Cc1ccc(N=C2NC(=O)/C(=C/c3cn(C)c4ccccc34)S2)cc1C	IDE cell inh 18.8 | IDE inh confirm 52.1 | HEK293 tox inactive
O=C1c2cccc3c(N4CCCCC4)ccc(c23)C(=O)N1c1ccccc1O	IDE cell inh 88.7 | IDE inh confirm 152.2 | HEK293 tox inactive
O=C(Nc1ccnn1C1CCN(C/C=C/c2ccccc2)CC1)c1ccccc1Cl	none
O=c1/c(=C\c2cc([N+](=O)[O-])cc([N+](=O)[O-])c2O)sc2nc3ccccc3n12	IDE cell inh 16.3 | IDE inh confirm 19.6 | HEK293 tox inactive
CC(=O)c1sc(N/N=C\c2cccc(Br)c2)nc1C	IDE cell inh 40.0 | IDE inh confirm 105.5 | HEK293 tox inactive
c1ccc(Cn2ncc3c(NCc4ccco4)ncnc32)cc1	IDE cell inh 17.9 | IDE inh confirm inactive | HEK293 tox inactive
CCOc1c2ccc(C(=O)NCCCCc3ccccc3)cc2nn1C	none
Cc1c(N2C(=O)/C(=C/c3ccccc3)SC2=S)c(=O)n(-c2ccccc2)n1C	none
O=S(=O)([O-])C(c1ccccc1)[n+]1ccccc1 (configuration not stated)	none
CN(C)c1ccc(-c2noc(C3CCN(S(=O)(=O)c4ccc(C(=O)O)cc4)CC3)n2)cc1	none
Cc1csc(SCC(=O)N(C)C2CCS(=O)(=O)C2)n1 (configuration not stated)	none (no result: ANO1 block, IDE cell inh, CHT inh, CHT PAM)
Cc1ccc(C)c(-n2sc3ccc(F)cc3c2=O)c1	IDE cell inh 36.5 (no result: ANO1 block, CHT inh, CHT PAM) | IDE inh confirm 18.8 | HEK293 tox 69.3
CC[N+](C)(C)CCN(Cc1ccc(Cl)cc1)c1ccccn1	none
CN1CCN(c2nc3c(c(=O)[nH]c(=O)n3C)n2Cc2cccc(Br)c2)CC1	none
COCCn1c(SCC(=O)NNC(=O)c2ccccc2)nc2ccccc21	none (no result: ANO1 block, CHT inh, CHT PAM)
CCc1nnc(NS(=O)(=O)c2ccc(NC(=O)c3cccc4ccccc34)cc2)s1	none
O=C(Nc1ccc(C(F)(F)F)cc1Cl)c1ccc(Cn2cc(Br)cn2)o1	IDE cell inh 16.7 | IDE inh confirm inactive | HEK293 tox inactive
CC(C)[C@H](NS(=O)(=O)c1ccccc1)C(=O)OCC(=O)NC(=O)NC1CCCCC1	none (no result: ANO1 block, CHT inh, CHT PAM)
CC(=O)c1sc(N/N=C\c2ccc(Br)cc2)nc1C	IDE cell inh 36.8 | IDE inh confirm 75.8 | HEK293 tox inactive
CCOC(=O)CN1C(=O)S/C(=C/c2ccc(N3CCCCC3)o2)C1=O	IDE cell inh 19.1 | IDE inh confirm 69.5 | HEK293 tox inactive
COC1OC2COC(c3ccccc3)OC2C(O)C1NC(C)=O (configuration not stated)	none (no result: ANO1 block, IDE cell inh, CHT inh, CHT PAM)
OCC[n+]1ccc(/C=C/c2c[nH]c3ccccc23)cc1	IDE cell inh 24.4 | IDE inh confirm 39.2 | HEK293 tox 56.8
COc1cc(OC)c(OC)cc1/C=C1\Oc2cc(OS(C)(=O)=O)ccc2C1=O	IDE cell inh 19.9 | IDE inh confirm 17.8 | HEK293 tox inactive
CCCCNc1c2c3c(cccc3n(C)c1=O)C(=O)c1ccccc1-2	IDE cell activ 29.7, IDE cell inh 103.2 | IDE inh confirm 25.9 | HEK293 tox 31.5
CCNc1c2c3c(cccc3n(C)c1=O)C(=O)c1ccccc1-2	IDE cell inh 61.7 (no result: IDE cell activ, ANO1 activ) | IDE inh confirm 26.3 | HEK293 tox inactive
COc1cc(OC)c(OC)cc1/C=C1\Oc2cc(OCC(=O)N3Cc4ccccc4C[C@H]3C(=O)O)ccc2C1=O	IDE cell inh 61.9 | IDE inh confirm 105.5 | HEK293 tox inactive
Cc1cc(C)c2cccc(N)c2n1	none
N#Cc1nc(-c2cccc3ccccc23)oc1N1CCCCC1	none
CC(C(=O)Nc1cccnc1)c1ccc([N+](=O)[O-])cc1 (configuration not stated)	none
CS(=O)(=O)c1ccc(Cl)c(C(=O)OCC(=O)NC2CCCCCCC2)c1	none (no result: ANO1 block, CHT inh, CHT PAM)
O=C(O)c1ccc(Nc2ncnc3c2cnn3Cc2ccccc2)cc1	IDE cell inh 17.0 | IDE inh confirm inactive | HEK293 tox inactive
COc1ccccc1C(=O)NNC(=S)Nc1ccccc1	none (no result: ANO1 block, IDE cell inh, CHT inh, CHT PAM)
O=C(NCc1cccc(OC(F)(F)F)c1)c1cccc2c1C(=O)c1ccc(-c3ccc(F)cc3OCc3ccccc3)cc1S2(=O)=O	none (no result: ANO1 block, CHT inh, CHT PAM)
CC(CNC(=O)CCn1ccc2cc(S(=O)(=O)N3CCCC3)ccc21)c1ccccc1 (configuration not stated)	none
CN(C)c1ccc(/C=C2\SC(N3CCCCC3)=NC2=O)cc1	IDE cell inh 16.3 | IDE inh confirm 26.6 | HEK293 tox inactive
COc1cc(/C=C2\Oc3cc(O)ccc3C2=O)ccc1O	IDE cell inh 62.4 | IDE inh confirm 143.3 | HEK293 tox inactive
C[C@@H]1CN(S(=O)(=O)C(C)(C)C)[C@H](CCO)/C1=C\c1ccccc1	none (no result: ANO1 block, ANO1 activ, IDE cell inh, CHT inh, CHT PAM)
CCn1c(-c2ccc(-c3ccccc3)cc2)c[nH]c1=S	IDE cell inh 16.1 | IDE inh confirm inactive | HEK293 tox inactive
CC(C)CNc1ncnc2c1cnn2Cc1ccccc1Cl	IDE cell inh 17.1 | IDE inh confirm inactive | HEK293 tox inactive
COc1ccc(-n2sc3ccc(F)cc3c2=O)cc1	IDE cell inh 57.9 (no result: ANO1 block, CHT inh, CHT PAM) | IDE inh confirm 34.5 | HEK293 tox 80.9
CCCOc1cccc(NC(=O)c2c(-c3ccccc3)noc2C)c1	none
Cc1ccc(S(=O)(=O)N2CCC(C(=O)N/N=C/c3cccn3C)CC2)cc1	none (no result: ANO1 block, CHT inh, CHT PAM)
O=C1c2cccc3c(N4CCCCC4)ccc(c23)C(=O)N1c1ccc(O)cc1	IDE cell inh 75.0 | IDE inh confirm 71.7 | HEK293 tox inactive
O=C(c1ccc([N+](=O)[O-])cc1)N1CCN(c2ncc(Br)cn2)CC1	none
CC1CCCN(C(=O)NC2CC(=O)N(c3ccc4c(c3)OCCO4)C2)C1 (configuration not stated)	none
Cc1c(NC(=O)/C(C#N)=C/c2ccc(-c3ccc(Cl)cc3)o2)c(=O)n(-c2ccccc2)n1C	IDE cell inh 63.7 | IDE inh confirm 40.2 | HEK293 tox inactive
Cc1ccc(-c2ccnc(=S)[nH]2)cc1	none
O=c1c2cc(F)ccc2sn1-c1ccc(F)cc1	IDE cell inh 34.8 (no result: ANO1 block, CHT inh, CHT PAM) | IDE inh confirm 18.3 | HEK293 tox 42.1
O=C(NCCC1=CCCCC1)Nc1ccc2nsnc2c1	IDE cell inh 31.1 | IDE inh confirm 17.0 | HEK293 tox inactive
CCN(CC)c1ccc(/C=C2\CCC(/C=N/NC(=O)c3ccc(=O)n(C)c3)=C2N2CCOCC2)cc1	IDE cell inh 24.6 | IDE inh confirm 57.3 | HEK293 tox inactive
